The list is not random: actives were taken first. Their share in the collection is about 8.7%.
AMA1 RON2 block – AMA1-RON2 (P. falciparum) interaction inhibition. AlphaScreen AMA1-biotinylated RON2 peptide binding. Potency, µM (top dose mostly 58.2 µM), without a hit: at the top dose activity change, negative = inhibition, actives largely listed as inhibitors. 0.2% of 360,000 active. AID 720542;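 also: 0% = vehicle wells and -100% = peptide control; nearly all actives have a fitted effect of over 45% in size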
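AMA1 (3D7) with his tag at 25 nM final met compounds first, then biotinylated RON2 peptide at 25 nM; detection used donor plus acceptor beads, 10 µg/mL apiece, read by AlphaScreen after 30 min at room temperature.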
Pf growth 96h – P. falciparum growth inhibition at 96 hour, primary screen for plastid delayed-death inhibitors; P. falciparum luciferase reporter growth, 96 h; Potency, µM (doses to about 28.7 µM), without a hit: at the top dose activity change, negative = inhibition, usual class: inhibitors; 6.9% of 320,000 active; AID 504834
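P. falciparum expressing integrated firefly luciferase grown in erythrocytes (2% hematocrit, 0.05% parasitemia final) with compounds for 96 hours at 37 C, 5% CO2. Growth inhibition read as loss of luminescence after adding luciferase detection reagent.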
Pf growth 48h – inhibits P. falciparum growth in the first generation, 48 h; AID 504832; P. falciparum luciferase growth in erythrocytes, 48 h; Potency, µM (titrated, usually from 28.7 µM), for the others: top-dose activity change, negative = inhibition, usual class: inhibitors; 5.9% of 310,000 active
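Parasite viability was followed by luminescence of a genomically integrated firefly luciferase. Cultures held 0.1% parasitemia at 2% hematocrit (final), incubated under 5% CO2 at 37 C.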
VACV Venus inh – vaccinia inhibition (Venus reporter); 0.46% of 330,000 active; Potency, µM (doses to about 36.5 µM), without a hit: at the top dose activity change, negative = inhibition, usual class: inhibitors; Vaccinia virus Venus reporter expression, fluorescence; AID 720580; calls by dose curve; tested in A549 cells; also: nearly all actives have a fitted effect of over 30% in size
Vaccinia mCherry – vaccinia inhibition (mCherry reporter); Vaccinia virus mCherry reporter infection, fluorescence; Potency, µM (top dose mostly 36.5 µM), for the others: top-dose activity change, negative = inhibition, hits mostly inhibitors; 0.63% of 310,000 active; AID 720579; calls by dose curve; tested in A549 cells; also: nearly all actives have a fitted effect of over 35% in size
The depositor's hits bear a star; i = inactive; ? = inconclusive; / = not tested or not shown. Unless noted, calls follow the shape of the dose curve; as a rule, active = well fitted curve in the direction sought with a large enough effect; inconclusive = small, poorly fitted or top-dose-only effect, or another doubt; inactive = no such curve, though single readings can be large; an effect the other way counts as inactive or inconclusive. Unless noted, % is scaled to controls: 0 for no effect and ±100 for the full control effect; potency is read from the fitted curve at half-maximal effect.

SMILES	AMA1 RON2 block	Pf growth 96h	Pf growth 48h	VACV Venus inh	Vaccinia mCherry
COc1ccccc1NC(=S)NC1CCCCC1	-1%	9.3µM*	9%	-12%	-15%
C=CCN1C(=O)C(CC(=O)NCC)SC1=Nc1cc(Cl)ccc1Cl (stereo not given)	-2%	1.2µM*	43%	4%	-8%
COc1cc2c(cc1OC)C(=O)N1[C@H]3c4cc(C)ccc4OC[C@@H]3[C@H](c3ccccc3)[C@]1(C)C(=O)N2	-1%	/	/	?	-7%
Cc1nc2sccn2c1CN1Cc2ccccc2OC(c2ccccc2F)C1 (stereo not given)	/	/	/	0%	-6%
CCCCn1c(=O)c2oc3ccccc3c2n(CC(=O)Nc2ccc(CC)cc2)c1=O	/	/	/	?	-24%
OC(COc1ccc(CN2CCCCO2)cc1)CN1CCCCC1 (stereo not given)	3%	12µM*	?	-13%	-26%
CCOc1ccc(C2C(C(=O)Nc3ccccc3C)=C(C)Nc3nnnn32)cc1 (stereo not given)	/	/	/	8%	-5%
CC(=NNc1nc2ccccc2s1)c1ncccn1	?	/	/	19%	1µM*
COC(=O)c1ccccc1-c1cc(C)cc2c1OC(CNC(=O)c1cc(C)on1)C2 (stereo not given)	/	/	/	9%	-17%
C/C(=N\NC(N)=S)C1C2C3CC4C5CC(C42)C1C53 (stereo not given)	-4%	?	?	?	11µM*
COc1ccc(N2CCN(C(=O)c3cc4c(s3)-c3ccccc3OC4)CC2)cc1	1%	237%	7%	-24%	-12%
Cc1ccc(CSc2nc(=O)c3c(n2C)NC(=O)CC3c2ccc(OC(C)C)cc2)cc1 (stereo not given)	/	/	/	-2%	0%
COCCCNC(=O)c1cc(Sc2ccc(F)cc2)nc2ccccc12	-19%	?	11%	-15%	-21%
Cc1ccc(NC(=O)c2sc3ncn(CC(=O)N4CCOCC4)c(=O)c3c2C)c(Br)c1	-3%	12µM*	18%	/	/
COCc1nc2ccccc2n1Cc1ccccc1	5%	?	30%	-5%	-12%
Cc1ccc(C(c2sc3nc(-c4ccco4)nn3c2O)N2CCN(c3ccc(F)cc3)CC2)cc1 (stereo not given)	/	/	/	3%	-1%
CCOc1ccccc1NC(=O)/C(C#N)=C/c1cccnc1	4%	13µM*	-23%	-6%	i
CCCOC(=O)CSc1nc(N2CCOCC2)c2c(c1C#N)CC(C)(C)OC2	3%	1.9µM*	?	-12%	-9%
COc1ccc(CS(=O)(=O)/C(Cl)=C(/Cl)C(=O)Nc2ccc(OC)nc2)cc1	-5%	?	/	10µM*	/
CCCn1c(SCC#N)nc2c(c1=O)C1(CCCC1)Cc1ccccc1-2	-1%	4.7µM*	-21%	-26%	?
COc1ccccc1-n1c(SCC(=O)O)nnc1-c1ccc(S(=O)(=O)N2CCCCC2)cc1	-5%	12µM*	-6%	/	/
NC(=O)CSc1nc2c(c(=O)n1-c1ccccc1)C1(CCCCC1)Cc1ccccc1-2	21%	12µM*	-14%	-25%	i
COC(=O)c1ccc(N2CCN(S(=O)(=O)c3c(C)cc(C)cc3C)CC2)c([N+](=O)[O-])c1	4%	?	12µM*	-1%	-3%
CCN(Cc1ccccc1)C(=O)c1c(C)oc2ncn(C)c(=O)c12	/	/	/	-12%	-11%
N=c1c(C(=O)NCCN2CCOCC2)cc2c(=O)n3ccccc3nc2n1CCCN1CCOCC1	52%	39%	?	-1%	-11%
SMILES	AMA1 RON2 block	Pf growth 96h	Pf growth 48h	VACV Venus inh	Vaccinia mCherry
COc1cc(-c2nnc(SCC(=O)N3CCCc4ccccc43)o2)cc(OC)c1OC	/	/	/	4%	-4%
CC(C)[C@H](NC(=O)c1cccc(S(=O)(=O)N2CCOCC2)c1)C(=O)NCc1ccc(F)cc1	-4%	/	/	-6%	-14%
COc1ccccc1OCc1nc(C#N)c(NCc2ccco2)o1	11%	12µM*	-20%	-1%	-19%
COc1ccc(C2C(=O)N(C3CCC(C)CC3)CC(=O)N2C2CCCCC2)cc1OC (stereo not given)	/	/	/	-5%	1%
CCOc1cc(/C=C/C(=O)c2ccc(OC)c(CN3CCOCC3)c2)cc(Br)c1O	-12%	9.3µM*	13µM*	184%	11µM*
O=C(Nc1ccccc1)NC1CCS(=O)(=O)C1 (stereo not given)	-4%	9.3µM*	10%	1%	/
Cc1cc(NC(=O)Cn2c(=O)c3c(ncn3CC(C)C)n(Cc3ccccc3)c2=O)no1	3%	4.7µM*	8.3µM*	/	/
COc1cc([N+](=O)[O-])ccc1NC(=O)N1CCC2(CC1)Nc1cc(F)ccc1-n1cccc12	/	/	/	-10%	-19%
CC(C)(C)OC(=O)N1CCc2nc(N3CCN(c4ncccn4)CC3)ncc2C1	/	/	/	-5%	-11%
Cn1c(=O)c2c(nc(CN3CCN(C(=O)c4ccco4)CC3)n2Cc2cccc(Cl)c2)n(C)c1=O	-6%	-6%	4.7µM*	/	/

From PubChem
